Source: PubChem BioAssay (NCATS)
Active and inactive are the calls of the source. Calls come from the whole dose curve.

Assay: Cell Proliferation Assay Versus the ED40515 IL2 Dependent ATL cell lines (AID 1053195)
Settings: ED40515 IL2-dependent ATL cells
Excerpt: Adult T-cell leukemia (ATL) develops in individuals infected with human T-cell lymphotropic virus-1 (HTLV-1). Clinically, ATL is subclassified into four subtypes: smoldering, chronic, lymphomatous, and acute. Two autocrine loops (IL-2/IL-2Ralpha and IL-15/IL-15Ralpha) and one paracrine stimulation loop that involves IL-9 expression by ATL cells and IL-9Ralpha expression on monocytes are required to maintain viability and proliferation in the smoldering and chronic forms of the disease. These assays examined the differential response profiles for the MIPE library of approved and investigational drugs versus an IL2 dependent and independent matched ATL cell line, with the current submission examining the differential response profiles for drugs on an IL2 dependent matched ATL cell line.
Plate log growing ED40515 +IL2 cells: 1000cells/ well in 5uL phenol red free RPMI +5% FBS +1x p/s, Glutamine using 1536 well white griener tissue culture plates and multidrop cassette acoustic dispensing Columns 1 and 3 DMSO Columns 2 and 4, 9.2 uM Bortezomib Incubate 48 hours for celltiter glo 37C with 5%CO2 and 95% humidity with low evaporation lids Dispense 3 uL per well of cell titer glo with multidrop Incubate for 15 minutes at RT Read on VL/2 using Luminesence Wheel (Filter A)

Row | Compound | Potency
1 | COC1(CS(=O)c2ccccc2)CCN(CCc2c[nH]c3ccc(F)cc23)CC1 (stereo not given) | 23.5 µM (active)
2 | Cc1cc(SCc2sc(-c3ccc(C(F)(F)F)c(F)c3)nc2C)ccc1OCC(=O)O | 18.7 µM (active)
3 | CN(C)CCN(C)CCc1ccc(Cl)c(Cl)c1 | 16.6 µM (active)
4 | Cn1cc(C2=C(c3cn(C4CCN(Cc5ccccn5)CC4)c4ccccc34)C(=O)NC2=O)c2ccccc21 | 14.8 µM (active)
5 | CCCCC/C=C\C/C=C\C/C=C\C/C=C\CCCC(=O)NC1CC1 | 16.6 µM (active)
6 | C[C@@H]1[C@@H](C(=O)C[C@H]2O[C@@H]3O[C@]4(C)CC[C@@H]5[C@H](C)CC[C@@H]([C@H]2C)[C@@]35OO4)O[C@@H]2O[C@]3(C)CC[C@H]4[C@H](C)CC[C@@H]1[C@@]24OO3 | 0.0066 µM (active)
7 | C[C@]12CCC(=O)C(O)=C1CC[C@@H]1[C@@H]2CC[C@]2(C)C(=O)CC[C@@H]12 | 0.059 µM (active)
8 | CC(C)n1c(C=C[C@H](O)C[C@H](O)CC(=O)O)c(-c2ccc(F)cc2)c2ccccc21 | 0.209 µM (active)
9 | O=C(O)C(=O)c1cn(Cc2ccccc2)c2ccc(-c3ccc(OC(F)(F)F)cc3)cc12 | 20.9 µM (active)
10 | O=c1c(O)c(-c2ccc(O)c(O)c2)oc2cc(O)cc(O)c12 | 16.6 µM (active)
11 | CC1=C2C[C@@H]3[C@@H](CC=C4C[C@@H](O)CC[C@@]43C)[C@@H]2CC[C@]12O[C@H]1C[C@H](C)CN[C@H]1[C@H]2C | 16.6 µM (active)
12 | CNC(=O)N1N=C(c2ccc(N)cc2)c2cc3c(cc2CC1C)OCO3 (stereo not given) | 14.8 µM (active)
13 | CC(O)(CS(=O)(=O)c1ccc(F)cc1)C(=O)Nc1ccc(C#N)c(C(F)(F)F)c1 (stereo not given) | 14.8 µM (active)
14 | C[C@@H]1[C@@H](CC(C[C@H]2O[C@@H]3O[C@]4(C)CC[C@@H]5[C@H](C)CC[C@@H]([C@H]2C)[C@@]35OO4)C[S+](=O)([O-])c2ccc(COC(=O)N(C)C)cc2)O[C@@H]2O[C@]3(C)CC[C@H]4[C@H](C)CC[C@@H]1[C@@]24OO3 (stereo not given in full) | 0.0166 µM (active)
15 | CNC(=O)c1ccc(N2C(=S)N(c3ccc(C#N)c(C(F)(F)F)c3)C(=O)C23CCC3)cc1F | 20.9 µM (active)
